# The supplement of paper PMC13380429
# Unmarked numbers belong to inactive results.
# Test system: Vero E6 infected with SARS-CoV-2
# Experiment: inhibition of SARS-CoV-2 cytopathic effect; higher = more antiviral protection, active = above 15
# Conditions: 48 h
SMILES,inhibition of SARS-CoV-2 cytopathic effect (1 nM),inhibition of SARS-CoV-2 cytopathic effect (8.33 nM),inhibition of SARS-CoV-2 cytopathic effect (100 nM),inhibition of SARS-CoV-2 cytopathic effect (833.33 nM),inhibition of SARS-CoV-2 cytopathic effect (10000 nM)
CC(C)(O)[C@@H]1[C@H]2OC(=O)[C@@H]1[C@]1(O)C[C@H]3O[C@]34C(=O)O[C@H]2[C@]14C [picrotin],-0.34%,1.31%,1.26%,-0.13%,3.22%
O=C1C(CC[S+]([O-])c2ccccc2)C(=O)N(c2ccccc2)N1c1ccccc1 (stereo not given) [sulfinpyrazone],1.22%,1.51%,-0.06%,0.46%,0.32%
CCN(CCCCOC(=O)c1ccc(OC)c(OC)c1)C(C)Cc1ccc(OC)cc1 (stereo not given) [mebeverine],1.37%,-1.75%,-0.83%,-1.35%,-3.11%
COc1c(C)cnc(Cn2cc(C#CCC(C)(C)O)c3c(Cl)nc(N)nc32)c1C,2.11%,1.52%,-1.98%,0.61%,-7.6%
Cc1ncc(C)n2nc([C@@H]3C[C@H]3c3nc4c5cccnc5ccn4c3C)nc12,0.4%,0.57%,0.67%,-1.22%,4.45%
COc1ccc(CN(C(=O)[C@@H](N)Cc2c(C)cc(C(N)=O)cc2C)[C@@H](C)c2ncc(-c3ccccc3)[nH]2)cc1C(=O)O [eluxadoline],2.78%,1.84%,0.96%,1.03%,1.03%
CCCCNc1ccc(C(=O)OCCN(C)C)cc1 [tetracaine],2.75%,-1.31%,-0.22%,-2.39%,0.71%
CC(C)n1cnc2c(C(=O)N[C@H]3CN4CCC3CC4)cc(Cl)cc21,-1.27%,-1.37%,-1.13%,1.32%,-4.61%
COc1ccc(F)c(F)c1C(=O)c1cnc(NC2CCN(S(C)(=O)=O)CC2)nc1N,-1.93%,-3.14%,-5.01%,6.41%,-11.5%
COc1cc2nc(N3CCCN(C)CC3)nc(NC3CCN(Cc4ccccc4)CC3)c2cc1OC,0.59%,0.41%,-2.3%,1.53%,11.7%
COc1cc(F)c(C(C)C)cc1-c1ccc(C(F)(F)F)cc1CN1C(=O)O[C@H](c2cc(C(F)(F)F)cc(C(F)(F)F)c2)[C@@H]1C [anacetrapib],0.72%,0.48%,-1.02%,-2.52%,2.39%
Cc1cc(O)ccc1Cl [chlorocresol],-0.46%,2.29%,1.47%,1.63%,1.88%
CCCN(C/C=C/I)C1CCc2cccc(O)c2C1 (stereo not given) [8-hydroxy-PIPAT],3.48%,1.88%,3.63%,3.07%,-2.66%
CCCCOc1ccc(-c2cncc(C(=O)NCc3cccnc3N3CCOCC3)c2)cc1Cl,-0.69%,-2.48%,-0.55%,-1.43%,-3.95%
CCN(CC)CCOC(=O)C(Cc1cccc2ccccc12)CC1CCCO1 (mixture of isomers) [naftidrofuryl],0.67%,-0.29%,2.4%,1.45%,-1.13%
Nc1nccc2c1ncn2C1C=C(CO)C(O)C1O (stereo not given) [3-deazaneplanocin-A],0.46%,1.89%,3.16%,5.38%,-3.44%
Cc1cccc(-c2n[nH]cc2-c2ccc(F)c(-c3cnn(CCO)c3)c2)n1,3.99%,1.16%,-2.29%,-0.9%,-3.66%
COc1cc(CNC(=O)CCCC/C=C/C(C)C)ccc1O [capsaicin],0.65%,0.89%,1.27%,-1.15%,2.73%
OC[C@H]1O[C@@H](Oc2cc(O)cc(/C=C/c3ccc(O)cc3)c2)[C@H](O)[C@@H](O)[C@@H]1O [polydatin],-1.01%,-1.06%,1.77%,9.49%,2.31%
CCOCc1cc(OC)c(-c2ccc(C[C@H](NC(=O)c3c(F)cccc3F)C(=O)O)cc2)c(OC)c1 [firategrast],2.19%,-0.43%,0.01%,-0.69%,-2.41%

SMILES,inhibition of SARS-CoV-2 cytopathic effect (1 nM),inhibition of SARS-CoV-2 cytopathic effect (8.33 nM),inhibition of SARS-CoV-2 cytopathic effect (100 nM),inhibition of SARS-CoV-2 cytopathic effect (833.33 nM),inhibition of SARS-CoV-2 cytopathic effect (10000 nM)
CN1CCc2cc3c(cc2[C@H]1[C@@H]1OC(=O)c2c1ccc1c2OCO1)OCO3 [bicuculline-(+)],0.45%,1.6%,0.39%,0.32%,0.5%
O=C1C(=Cc2cccnc2)C(=O)c2ccccc21,1.43%,1%,3.58%,5.97%,5.97%
C[C@@H]1COCCN1c1cc(C2([S@](C)(=N)=O)CC2)nc(-c2ccnc3[nH]ccc23)n1,-1.91%,-1.92%,0.5%,1.27%,1.76%
C=CCc1cc(OC)c(O)c(C(=O)NCCO)c1 [alibendol],-1.08%,-1.21%,-0.53%,1.71%,-2.2%
O=P1(NCCCl)OCCCN1CCCl (stereo not given) [ifosfamide],0.24%,-2.31%,0.48%,0.22%,-0.05%
CCNC(=O)Nc1ccc(-c2nc3c(c(N4CCOC[C@@H]4C)n2)CCN(C2COC2)C3)cc1,0.65%,-0.06%,-0.8%,0.29%,-0.84%
CC(C)NCC(O)COc1ccc(COCCOC(C)C)cc1 (stereo not given) [bisoprolol],-5.27%,-2.6%,-2.42%,-3.57%,-3.25%
CN(C)[C@@H]1C(O)=C(C(N)=O)C(=O)[C@@]2(O)C(O)=C3C(=O)c4c(O)ccc(Cl)c4[C@@](C)(O)[C@H]3C[C@@H]12,0.81%,3.66%,0.73%,1.21%,-0.28%
CC(C)NCC(O)COc1cccc2ccccc12 (stereo not given) [propranolol],0.19%,1.94%,-0.637%,-0.01%,-2.77%
Cn1c(N2CCCCS2(=O)=O)nc(C(=O)NCc2ccc(F)cc2)c(O)c1=O,-0.4%,-1.76%,-4.2%,-0.06%,-1.72%
N[C@@H](CCC(=O)N[C@@H](CSN=O)C(=O)NCC(=O)O)C(=O)O [S-nitrosoglutathione],0.29%,0.8%,-1.28%,-3.1%,-0.66%
Cn1c2cc([S+](C)[O-])sc2c2cnn(Cc3cccc(N)c3)c(=O)c21 (stereo not given),-0.28%,-0.88%,5.04%,3.73%,4.31%
Cc1[nH]c2ccccc2c1CCNC(=O)c1cccs1,-3.95%,-2.61%,-2.69%,1.32%,16% (active)
C=C1C(=O)[C@]23[C@H](O)[C@H]1CC[C@H]2[C@@]12CO[C@]3(O)[C@@H](O)[C@@H]1C(C)(C)CC[C@@H]2O [Oridonin (Isodonol)],-0.74%,1.14%,0.8%,3.78%,43.5% (active)
CNC(=O)c1cc(COc2nnc(Nc3ccc(Cl)cc3)c3ccoc23)ccn1 [telatinib],0.06%,2.23%,-1.3%,0.04%,0.53%
C=CCNC(=O)c1cc([N+](=O)[O-])cc2c(=O)[nH]c(Nc3ccc(Cl)c(Cl)c3)nc12,0.56%,4.08%,-1.8%,9.51%,1.19%
Oc1c(I)cc(I)c(O)c1I [riodoxol],0%,0.37%,-0.65%,-2.42%,-0.9%
c1ccc2c(CCNc3ccc(Nc4ccncc4)cc3)c[nH]c2c1 [serdemetan],-2.3%,-1.01%,-2.55%,-0.64%,22.1% (active)
Oc1ccnc2cc(Cl)ccc12 [chloroxoquinoline],-2.22%,0.71%,0.09%,-0.05%,1.04%
CC(=O)N[C@H](Cc1ccc2ccccc2c1)C(=O)N[C@H](Cc1ccc(Cl)cc1)C(=O)N[C@H](Cc1cccnc1)C(=O)N[C@@H](CO)C(=O)N[C@@H](Cc1ccc(NC(=O)[C@@H]2CC(=O)NC(=O)N2)cc1)C(=O)N[C@H](Cc1ccc(NC(N)=O)cc1)C(=O)N[C@@H](CC(C)C)C(=O)N[C@@H](CCCCNC(C)C)C(=O)N1CCC[C@H]1C(=O)N[C@H](C)C(N)=O [degarelix],-0.25%,1.93%,3.06%,1.45%,2.25%
